# Compound activity as filed in PubChem.
# Only some compounds are listed: those with a hit (about 9.6% of all), similar ones and a draw of the others.
# INS promoter inh = TRM-6 insulin promoter activity inhibition; TRM-6 cells (human fetal islet line), insulin promoter-eGFP reporter, imaging; reporter expression induced with tamoxifen; inhibition, % at 2 µM; 130,000 compounds, 0.9% hits;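 active = inhibition above the mean plus 3 SD, with well images judged a real hit on visual review, cut at about 60% in these data, passing the limit was not always enough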
# Lmaj promast = reduces viability of Leishmania major promastigotes | resazurin fluorescence viability | inhibition, % at 10 µM | 200,000 compounds, 9% hits; in the data active = inhibition above about 50%;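 also: promastigotes grown with compound for 44 hours at 28 °C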
# HCT116 bCat-KO = beta-catenin-lacking colon tumor cell growth suppression | HCT116 beta-catenin knockout viability, CellTiter-Glo, 60 h; hits give low values | viability, % at 10 µM | 140,000 compounds, 1.5% hits;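 active = viability at or under a set limit, the compound median less 4 SD, cut at about 6% in these data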;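 also: 0% = Hyamine 1622 control at 20 µM and 100% = untreated cell control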
# Insulin prom up = MIN6 insulin promoter up-regulation; MIN6 insulin promoter-GFP reporter, high-content imaging; hits give high values; z-score at 5 µM; 190,000 compounds, 0.3% hits;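 active = z-score above 3 at 5 µM with at least 500 cells counted in the well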
# HCT116 PTEN-null = growth suppressors of cells with PTEN tumor suppressor deletion; HCT116 PTEN-null viability, CellTiter-Glo, 60 h; hits give low values; viability, % at 10 µM; 140,000 compounds, 1.2% hits;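 active = viability at or below a set limit, 4 SD under the median of all tested compounds, cut at about 3.7% in these data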;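 also: PTEN knockout HCT116 line with beta catenin targeted HCT116 as companion control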
# Autophagy mod = alters autophagy in cells. 190,000 compounds, 0.98% hits. calls only at 10 µM (by protocol). MEF GFP-LC3 puncta imaging; test concentration mostly 10 µM;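 active = percentage of spot-positive cells more than 3 SD above its plate mean, without a fluorescence outlier flag or 80% toxicity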;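 also: spot-positive cell cutoff set from DMSO-treated cells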
# * = called active by the depositor; i = inactive; nt = not tested or not shown; + = active, no number.
SMILES,INS promoter inh,Lmaj promast,HCT116 bCat-KO,Insulin prom up,HCT116 PTEN-null,Autophagy mod
COc1cc2c3c(c1)C(C)=CC(C)(C)N3C(=O)C2=O,nt,56*,nt,-0.16,nt,i
CC1CC(C)(C)N(C(=O)CN2C(=O)c3ccccc3C2=O)c2ccccc21 (centres undefined),27,7,83,nt,88,+
Cc1ccc(S(=O)(=O)NC(=O)NN2CCCCCC2)cc1,5,-6,101,nt,100,+
COc1cc(CN2CCN(Cc3ccc(SC)cc3)CC2)cc(OC)c1O,nt,88*,nt,-0.54,nt,i
CCCCSc1nc(C)[nH]c1[N+](=O)[O-],75*,-5,110,nt,106,i
CC(=O)Nc1ccc(Nc2cc(C)nc3c(-c4ccccc4)cnn23)cc1,75*,89*,51,-0.42,39,i
Cc1ccc(C)c(N2CCN(CCCNC(=O)Cn3cccc3C(=O)c3ccccc3)CC2)c1,nt,47,nt,nt,nt,+
Cc1nn(CC(=O)OCC(=O)Nc2ccccc2[N+](=O)[O-])c(C)c1[N+](=O)[O-],-4,65*,97,0.4,94,i
Cc1ccc(C(=O)NC2CC(C)(C)NC(C)(C)C2)cc1C,nt,2,95,1.5,90,i
CCN1CCN(c2cc(N3CCc4ccccc4C3)c(F)cc2[N+](=O)[O-])CC1,nt,61*,1.0*,-1.3,0.5*,i
COc1ccc(C(=O)C23CC4CC(C2)CC(C(=O)c2ccc(OC)cc2)(C4)C3)cc1,nt,13,nt,-0.22,nt,i
COc1cc(CNn2nnnc2N)cc(Br)c1OCC(=O)NC(C)(C)C,6,-1,95,-0.39,98,i
Cc1ccccc1NC(=O)CN1C(=O)NC(C)(CCc2ccccc2)C1=O (centres undefined),nt,1,nt,0.83,nt,i
Cc1cccc(Sc2c([N+](=O)[O-])ncn2C)n1,nt,4,73,-1.1,72,i
CC1CCCN(C(=O)N2c3ccccc3Sc3ccccc32)C1 (centres undefined),-7,5,44,0.69,60,i
COc1ccccc1NS(=O)(=O)c1cc(NC(=O)C2CC2)ccc1N1CCOCC1,7,88*,nt,0.32,nt,i
O=C(Oc1cc2oc(=O)c3c(c2cc1Cl)CCCC3)c1ccco1,-6,-3,103,-0.12,104,i
COC(=O)C1=C(C)OC(N)=C(C#N)C1c1ccccc1 (centres undefined),-44,-9,94,-0.03,104,i
CCc1nnc(NC(=O)CSc2nnc3c4ccccc4n(C)c3n2)s1,-33,-4,96,0.36,101,i
COc1cc(/C=C/C(=O)c2ccc(NS(=O)(=O)c3ccc(C)cc3)cc2)cc(OC)c1O,nt,82*,7,-2.1,6,i
COc1ccc(C2(CCN=Cc3ccc(N(C)C)cc3)CCOC(C)(C)C2)cc1 (centres undefined),nt,nt,nt,0.31,nt,nt
CCN(CC)S(=O)(=O)c1ccc2c(c1)C(=NO)c1cc(S(=O)(=O)N(CC)CC)ccc1-2,-73,24,1.3*,-0.53,2.8*,i
O=C(CSc1nnc(-c2cccs2)n1-c1ccccc1)NCc1ccc2c(c1)OCO2,-381,58*,93,1.5,89,i
COc1ccc2cc(/C(C)=N/NC(=S)Nc3cc(S(=O)(=O)N4CCOCC4)ccc3N3CCOCC3)ccc2c1,nt,75*,nt,-3.2,nt,+
CC1=CC(C)(C)N(C(=O)CNC2CCCC2)c2cc(C)ccc21,-27,37,nt,-1.1,nt,i
SMILES,INS promoter inh,Lmaj promast,HCT116 bCat-KO,Insulin prom up,HCT116 PTEN-null,Autophagy mod
COC(=O)c1ccccc1NC(=S)N(Cc1ccc2c(c1)OCO2)Cc1cc2ccc(OC)cc2[nH]c1=O,-108,58*,72,nt,67,i
Cn1cc(CNC(=O)C2CCCCC2)cn1,-16,1,99,-0.35,103,i
Cc1ccc(/C=N/Nc2ccc(C(=O)O)cc2)o1,nt,-9,nt,0.12,nt,i
CCc1ccc2c(c1)CCCN2C(=O)c1ccccc1C(=O)O,nt,99*,80,-5.3,80,i
CCOC(=O)c1sc(N)c(C#N)c1COC(=O)CNC(=O)c1ccccc1,-36,-1,89,0.52,102,i
CCOc1cccc(-c2nc(C(N)=O)c3[nH]c(=O)n(-c4cccc(Cl)c4)c3n2)c1O,nt,-8,99,-0.55,95,nt
